± gives the standard deviation of the averaged measurements.
compound: CCCCN=C=S [butyl isothiocyanate]; experiment: control-subtracted net OSN firing rate; higher = stronger neuronal activation; conditions: odorant dilution (vol/vol): 1/100
Description: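 Single sensillum recordings from olfactory sensory neurons. The neurons sit in the maxillary palp or antennal sensilla of D. melanogaster (wild type, mutants, or at1 empty-neuron lines expressing Or42a homologs or the A181D S307P mutant) and of four Scaptomyza species. Each odorant was given as a 1 s pulse from 20 µl loaded on filter paper at 1:100 vol/vol, diluted in mineral oil (γ-hexalactone in DMSO). Spikes were counted in a 0.5 s window starting 0.2 s after onset, background was subtracted, the count was doubled, and the mean solvent-control response was subtracted.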

Row | Target | control-subtracted net OSN firing rate
1 | Or67dGal4, UAS-Sfla Or42a3 at1 | 46 ± 28 spikes/s
2 | S. hsui pb2b-like | 3.67 ± 6.9 spikes/s
3 | S. hsui pb1a-like | 7.67 ± 5.8 spikes/s
4 | S. pallida pb3b-like | -1.67 ± 20 spikes/s
5 | S. pallida pb1a-like | 11.7 ± 10 spikes/s
6 | Or67dGal4, UAS-Sfla Or42a2 at1 | 2.86 ± 5 spikes/s
7 | Canton-S (D. melanogaster) pb3a | 2.5 ± 6.6 spikes/s
8 | Canton-S (D. melanogaster) pb1a | 8 ± 8.9 spikes/s
9 | Canton-S (D. melanogaster) pb3b | 2 ± 11 spikes/s
10 | Or67dGal4, UAS-Spal Or42a at1 | 18.2 ± 16 spikes/s
11 | Or67dGal4, UAS-Dmel Or42a at1 | 10.3 ± 7.7 spikes/s
12 | Canton-S (D. melanogaster) pb2a | 3.43 ± 2.8 spikes/s
13 | Canton-S (D. melanogaster) pb2b | -1.71 ± 8.6 spikes/s
14 | S. montana pb1a-like | 92.3 ± 11 spikes/s
15 | S. montana pb2b-like | -0.333 ± 6 spikes/s
16 | S. pallida pb2a-like | 5 ± 7.6 spikes/s
17 | S. pallida pb1b-like | -4.33 ± 11 spikes/s
18 | S. hsui pb3a-like | 0 ± 6.8 spikes/s
19 | Or67dGal4, UAS-Sfla A181D S307P/+ at1 | 29 ± 10 spikes/s
20 | S. pallida pb2b-like | 2.67 ± 9.3 spikes/s

Row | Target | control-subtracted net OSN firing rate
21 | S. hsui pb3b-like | 1 ± 2.8 spikes/s
22 | Or67dGal4, UAS-Sfla Or42a4/+ at1 | 22.6 ± 4.1 spikes/s
23 | S. flava pb2b-like | -1.33 ± 10 spikes/s
24 | S. flava pb1b-like | -17.7 ± 20 spikes/s
25 | S. flava pb2a-like | -3 ± 8.9 spikes/s
26 | Or67dGal4, UAS-Sfla Or42a4 at1 | 96.7 ± 25 spikes/s
27 | Or67dGal4, UAS-Sfla Or42a3/+ at1 | 27.7 ± 5 spikes/s
28 | S. hsui pb1b-like | -1 ± 5.2 spikes/s
29 | S. hsui pb2a-like | -1 ± 6 spikes/s
30 | Or67dGal4; UAS-A181D S301P at1 | 68.6 ± 33 spikes/s
31 | S. montana pb3b-like | 0.333 ± 6.1 spikes/s
32 | S. flava pb1a-like | 90.7 ± 22 spikes/s
33 | S. montana pb3a-like | 0.667 ± 10 spikes/s
34 | Or67dGal4; UAS-SflaOr42a3 at1 | 74.8 ± 23 spikes/s
35 | Or67dGal4; UAS-SflaOr42a4 at1 | 120 ± 36 spikes/s
36 | S. montana pb1b-like | -15 ± 6.8 spikes/s
37 | S. flava pb3b-like | 1.67 ± 15 spikes/s
38 | S. montana pb2a-like | 2 ± 4.6 spikes/s
39 | Canton-S (D. melanogaster) pb1b | -2.22 ± 8 spikes/s
40 | S. flava pb3a-like | 5.67 ± 8.2 spikes/s

— the supplement of paper PMC11482750
